Test results published in PubChem BioAssay (NCATS).
Records with an inconclusive call do not appear. A call without a number means that no potency is given here. A number with no mark means an inactive call. Calls of active or inactive are those of the source. Calls come from the whole dose curve; as a rule, active = well fitted curve in the direction sought with a large enough effect; inconclusive = small, poorly fitted or top-dose-only effect, or another doubt; inactive = no such curve, though single readings can be large; an effect the other way counts as inactive or inconclusive.

Key:
Es-2 = experiment: Primary qHTS to identify gynecologic anti-cancer compounds using libraries of approved drugs and bioactive compounds (AID 1345084); settings: Gynecologic cancer cell panel viability, ATPlite luminescence, 48 h; series mostly up to 57.5 µM; note: nearly all actives have a fitted effect of over 55% in size
Summary of the method: (§1)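 In this quantitative HTS, cell killing is estimated from loss of ATP-dependent luciferase light. Cells see five compound concentrations over a 48 h exposure.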

HeLa = experiment: as above; settings: Gynecologic cancer cell panel viability, ATPlite luminescence, 48 h; series mostly up to 57.5 µM
Summary of the method: as §1

Hek293T = experiment: as above; settings: Gynecologic cancer cell panel viability, ATPlite luminescence, 48 h, control line for the selectivity index; series mostly up to 57.5 µM
Summary of the method: as §1

JEG-3 = experiment: as above; settings: Gynecologic cancer cell panel viability, ATPlite luminescence, 48 h; series mostly up to 57.5 µM
Summary of the method: as §1

OV90 = experiment: as above; settings: Gynecologic cancer cell panel viability, ATPlite luminescence, 48 h; series mostly up to 57.5 µM
Summary of the method: as §1

PA-1 = experiment: as above; settings: Gynecologic cancer cell panel viability, ATPlite luminescence, 48 h; series mostly up to 57.5 µM
Summary of the method: as §1

Tov-21-G = experiment: as above; settings: Gynecologic cancer cell panel viability, ATPlite luminescence, 48 h; series mostly up to 57.5 µM
Summary of the method: as §1

Tov112D = experiment: as above; settings: Gynecologic cancer cell panel viability, ATPlite luminescence, 48 h; series mostly up to 57.5 µM
Summary of the method: as §1

[1] = Drug repurposing screens with cells derived from glioblastoma tumor samples (AID 1345199); settings: GBM patient neurospheres viability, ATP luminescence, 48 h; note: nearly all actives have a fitted effect of over 40% in size
Summary of the method: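 Primary testing used CD133+ neurospheres from four GBM patients, seven concentrations, 48 h exposure and ATP-based viability; confirmation added three slower-growing patient lines.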

SKOV3 = experiment: Primary qHTS to identify gynecologic anti-cancer compounds using libraries of approved drugs and bioactive compounds (AID 1345084); settings: Gynecologic cancer cell panel viability, ATPlite luminescence, 48 h; series mostly up to 57.5 µM; note: nearly all actives have a fitted effect of over 55% in size
Summary of the method: as §1

[2] = at 45.9 µM (top of the series), tumour line B
[3] = at 45.9 µM (top of the series), tumour line D
[4] = at 46.1 µM (top of the series), tumour line C
[5] = at 20 µM (top of the series), tumour line C
[6] = at 21.2 µM (top of the series), tumour line B
[7] = at 21.2 µM (top of the series), tumour line D
[8] = at 21.3 µM (top of the series), tumour line A
[9] = at 46 µM (top of the series), tumour line A
Potency is the fitted concentration of half-maximal effect.

With `CCCCN=C(N)N=C(N)N` the Potency (Es-2) was “inactive”, the Potency (HeLa) was “inactive” and the Potency (Hek293T) was “inactive”. For the same molecule, the Potency (JEG-3) was “inactive”, the Potency (OV90) was “inactive” and the Potency (PA-1) was “inactive”. For the same molecule, the Potency (Tov-21-G) was “inactive”, the Potency (Tov112D) was “inactive” and the activity, negative = cell killing [1, 2] was -13.5%. It also gave an activity, negative = cell killing [1, 3] of -11% and an activity, negative = cell killing [1, 4] of -8.24%.
For `Nc1ccc(S(=O)(=O)NCc2ccccc2)cc1`, the Potency (Es-2) was “inactive”, the Potency (HeLa) was “inactive” and the Potency (Hek293T) was “inactive”. The Potency (JEG-3) was “inactive”, the Potency (OV90) was “inactive” and the Potency (PA-1) was “inactive”. The Potency (Tov-21-G) was “inactive”, the Potency (Tov112D) was “inactive” and the activity, negative = cell killing [1, 2] was 0.545%. For the same molecule, the activity, negative = cell killing [1, 3] was -1.8% and the activity, negative = cell killing [1, 4] was -10.5%.
With `CC(C)(C)NC[C@H](O)COc1nsnc1N1CCOCC1` the Potency (Es-2) was “inactive”, the Potency (HeLa) was “inactive” and the Potency (Hek293T) was “inactive”. The Potency (JEG-3) was “inactive”, the Potency (OV90) was “inactive” and the Potency (PA-1) was “inactive”. For the same molecule, the Potency (Tov-21-G) was “inactive”, the Potency (Tov112D) was “inactive” and the activity, negative = cell killing [1, 2] was -9.83%. For the same molecule, the activity, negative = cell killing [1, 3] was -20.5% and the activity, negative = cell killing [1, 4] was -12.6%.
In the case of `CCOC(=O)[C@@](C)(N)Cc1ccc(O)c(O)c1`, the Potency (Es-2) is reported as “inactive”, the Potency (HeLa) is reported as “inactive” and the Potency (Hek293T) is reported as “inactive”. The Potency (JEG-3) was “inactive”, the Potency (OV90) was “inactive” and the Potency (PA-1) was “inactive”. For the same molecule, the Potency (Tov-21-G) was “inactive”, the Potency (Tov112D) was “inactive” and the activity, negative = cell killing [1, 5] was -6.91%. The activity, negative = cell killing [1, 6] was -8.87%, the activity, negative = cell killing [1, 7] was -6.68% and the activity, negative = cell killing [1, 8] was -12.3%.
In the case of `CC(C)NCC(O)c1ccc2ccccc2c1` (stereo unspecified), the Potency (Es-2) is reported as “inactive”, the Potency (HeLa) is reported as “inactive” and the Potency (Hek293T) is reported as “inactive”. For the same molecule, the Potency (JEG-3) was “inactive”, the Potency (OV90) was “inactive” and the Potency (PA-1) was “inactive”. The Potency (Tov-21-G) was “inactive”, the Potency (Tov112D) was “inactive” and the activity, negative = cell killing [1, 2] was -12.4%. It also gave an activity, negative = cell killing [1, 3] of -5.15% and an activity, negative = cell killing [1, 4] of -5.59%.
For `Cc1cccc(C)c1NC(=O)CN1CCCCCC1`, the Potency (Es-2) was “inactive”, the Potency (HeLa) was “inactive” and the Potency (Hek293T) was “inactive”. For the same molecule, the Potency (JEG-3) was “inactive”, the Potency (OV90) was “inactive” and the Potency (PA-1) was “inactive”. For the same molecule, the Potency (Tov-21-G) was “inactive”, the Potency (Tov112D) was “inactive” and the activity, negative = cell killing [1, 2] was -3.5%. For the same molecule, the activity, negative = cell killing [1, 3] was -16.9%, the activity, negative = cell killing [1, 4] was -16.8% and the Potency ([1]; tumour line A) was 35.5 µM (active).
With `Cc1ccc(-c2ncc(Cl)cc2-c2ccc(S(C)(=O)=O)cc2)cn1` the Potency (Es-2) was “inactive”, the Potency (HeLa) was “inactive” and the Potency (Hek293T) was “inactive”. The Potency (JEG-3) was “inactive”, the Potency (OV90) was “inactive” and the Potency (SKOV3) was “inactive”. For the same molecule, the Potency (Tov-21-G) was “inactive”, the Potency (Tov112D) was “inactive” and the activity, negative = cell killing [1, 2] was -0.088%. It also gave an activity, negative = cell killing [1, 3] of -1.02% and an activity, negative = cell killing [1, 4] of -0.632%.
With `O=C(O)CCc1nc2ccccc2[nH]1` the Potency (Es-2) was “inactive”, the Potency (HeLa) was “inactive” and the Potency (Hek293T) was “inactive”. For the same molecule, the Potency (JEG-3) was “inactive”, the Potency (OV90) was “inactive” and the Potency (SKOV3) was “inactive”. For the same molecule, the Potency (Tov-21-G) was “inactive”, the Potency (Tov112D) was “inactive” and the activity, negative = cell killing [1, 2] was -11.4%. The activity, negative = cell killing [1, 3] was 5.36%, the activity, negative = cell killing [1, 9] was -40.1% and the activity, negative = cell killing [1, 4] was -13.5%.
In the case of `Cc1ccc(S(=O)(=O)NC(=O)NC2CCCC2)cc1`, the Potency (Es-2) is reported as “inactive”, the Potency (HeLa) is reported as “inactive” and the Potency (Hek293T) is reported as “inactive”. For the same molecule, the Potency (JEG-3) was “inactive”, the Potency (OV90) was “inactive” and the Potency (PA-1) was “inactive”. For the same molecule, the Potency (Tov-21-G) was “inactive”, the Potency (Tov112D) was “inactive” and the activity, negative = cell killing [1, 2] was -10.4%. For the same molecule, the activity, negative = cell killing [1, 3] was -9.83% and the activity, negative = cell killing [1, 4] was -7.67%.
In the case of `CC(=O)OCC(=O)[C@H]1CC[C@H]2[C@@H]3CCC4=CC(=O)CC[C@]4(C)[C@H]3CC[C@]12C`, the Potency (Es-2) is reported as “inactive”, the Potency (HeLa) is reported as 11.2 µM (active) and the Potency (Hek293T) is reported as “inactive”. For the same molecule, the Potency (JEG-3) was “inactive”, the Potency (OV90) was “inactive” and the Potency (SKOV3) was “inactive”. For the same molecule, the Potency (Tov-21-G) was “inactive”, the Potency (Tov112D) was “inactive” and the activity, negative = cell killing [1, 4] was -12.5%. For the same molecule, the Potency ([1]; tumour line A) was 8.91 µM (active).
With `CC(C)(C)NC[C@H](O)COc1cccc2c1CCCC2=O` the Potency (Es-2) was “inactive”, the Potency (HeLa) was “inactive” and the Potency (Hek293T) was “inactive”. For the same molecule, the Potency (JEG-3) was “inactive”, the Potency (OV90) was “inactive” and the Potency (PA-1) was “inactive”. The Potency (Tov-21-G) was “inactive”, the Potency (Tov112D) was “inactive” and the activity, negative = cell killing [1, 5] was 5.11%. The activity, negative = cell killing [1, 6] was -13.9%, the activity, negative = cell killing [1, 7] was -6.37% and the activity, negative = cell killing [1, 8] was -24.3%.
For `CC(=O)NC(=O)c1ccccc1O`, the Potency (Es-2) was “inactive”, the Potency (HeLa) was “inactive” and the Potency (Hek293T) was “inactive”. The Potency (JEG-3) was “inactive”, the Potency (OV90) was “inactive” and the Potency (PA-1) was “inactive”. The Potency (Tov-21-G) was “inactive”, the Potency (Tov112D) was “inactive” and the activity, negative = cell killing [1, 2] was -6.43%. For the same molecule, the activity, negative = cell killing [1, 3] was -8.37%, the activity, negative = cell killing [1, 9] was -24.9% and the activity, negative = cell killing [1, 4] was -17.7%.
For `COc1cc([C@H]2Oc3cc([C@H]4Oc5cc(O)cc(O)c5C(=O)[C@@H]4O)ccc3O[C@@H]2CO)ccc1O`, the Potency (Es-2) was “inactive”, the Potency (HeLa) was “inactive” and the Potency (Hek293T) was “inactive”. The Potency (JEG-3) was “inactive”, the Potency (OV90) was “inactive” and the Potency (SKOV3) was “inactive”. For the same molecule, the Potency (Tov-21-G) was “inactive”, the Potency (Tov112D) was “inactive” and the activity, negative = cell killing [1, 2] was -0.835%. It also gave an activity, negative = cell killing [1, 3] of -13.1% and an activity, negative = cell killing [1, 4] of -7.07%.
With `CCCCNC(=O)NS(=O)(=O)c1ccc(N)cc1` the Potency (Es-2) was “inactive”, the Potency (HeLa) was “inactive” and the Potency (Hek293T) was “inactive”. The Potency (JEG-3) was “inactive”, the Potency (OV90) was “inactive” and the Potency (PA-1) was “inactive”. For the same molecule, the Potency (Tov-21-G) was “inactive”, the Potency (Tov112D) was “inactive” and the activity, negative = cell killing [1, 2] was -8.59%. The activity, negative = cell killing [1, 3] was 11%, the activity, negative = cell killing [1, 9] was -6.54% and the activity, negative = cell killing [1, 4] was -25.7%.
In the case of `O=C(O)C(Cc1cc(I)c(O)c(I)c1)c1ccccc1` (stereo unspecified), the Potency (Es-2) is reported as “inactive”, the Potency (HeLa) is reported as “inactive” and the Potency (Hek293T) is reported as “inactive”. The Potency (JEG-3) was “inactive”, the Potency (OV90) was “inactive” and the Potency (SKOV3) was “inactive”. For the same molecule, the Potency (Tov-21-G) was “inactive”, the Potency (Tov112D) was “inactive” and the activity, negative = cell killing [1, 2] was 4.75%. For the same molecule, the activity, negative = cell killing [1, 3] was -5.57%, the activity, negative = cell killing [1, 9] was -25.7% and the activity, negative = cell killing [1, 4] was -25.5%.
With `CC(O)Cn1cnc2c1c(=O)n(C)c(=O)n2C` (stereo unspecified) the Potency (Es-2) was “inactive”, the Potency (HeLa) was “inactive” and the Potency (Hek293T) was “inactive”. The Potency (JEG-3) was “inactive”, the Potency (OV90) was “inactive” and the Potency (SKOV3) was “inactive”. For the same molecule, the Potency (Tov-21-G) was “inactive”, the Potency (Tov112D) was “inactive” and the activity, negative = cell killing [1, 5] was 7.77%. The activity, negative = cell killing [1, 6] was -9.45%, the activity, negative = cell killing [1, 7] was -12.1% and the activity, negative = cell killing [1, 8] was -14.4%.
With `C[C@@]12C(=O)OC(=O)[C@]1(C)C1CCC2O1` the Potency (Es-2) was 10 µM (active), the Potency (HeLa) was 3.55 µM (active) and the Potency (Hek293T) was 10 µM (active). For the same molecule, the Potency (JEG-3) was 11.2 µM (active), the Potency (OV90) was 3.16 µM (active) and the Potency (SKOV3) was 8.91 µM (active). The Potency (Tov-21-G) was 8.91 µM (active) and the Potency (Tov112D) was 14.1 µM (active).
